TDP1 cell CPT – growth inhibition of DT40 Tdp1-/-;hTDP1 cells with camptothecin (screen for TDP1 inhibitors). Potency, µM (highest dose often 46.2 µM), inactives show at the top dose activity change, negative = growth inhibition, most hits filed as inhibitors. chicken DT40 Tdp1-/-;hTDP1 cells + 20 nM CPT, ATP luminescence, 48 h. 12% of 420,000 active. AID 686979; also: potency is read from the fitted curve at half-maximal effect; nearly all actives have a fitted effect of over 55% in size
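Chicken DT40 Tdp1-/- cells complemented with human TDP1, 400 cells/well, exposed to compounds plus 20 nM camptothecin for at least 48 h at 37 C; viability read as ATP content by CellTiter-Glo luminescence.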
HT1080NT lethal – kills 2HG-producing HT-1080-NT fibrosarcoma cells | HT-1080-NT fibrosarcoma viability, CellTiter-Glo ATP luminescence, 48 h | Potency, µM (series often up to 46.1 µM), for the others: top-dose activity, negative = less viability, most hits filed as cytotoxic | 1.6% of 360,000 active;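 also: NT is the 2HG producing partner of a matched IDH1 knockdown line; potency is read from the fitted curve at half-maximal effect; 0% = DMSO-treated cells and -100% = media-only wells without cells; nearly all actives have a fitted effect of over 55% in size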
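Read-out is CellTiter-Glo luminescence after 10 minutes at room temperature, following 48 hours' compound treatment of HT-1080-NT cells (750 cells/well, RPMI, 5% FBS, 37 degrees C).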
IL-1B inflam inh – inflammasome signaling inhibition, IL-1 beta readout. THP-1 LPS/ATP IL-1B secretion, AlphaLISA, 16 h; hits give low values. activity change, % at 57.5 µM. 4.7% of 360,000 active. AID 743279; in the data active = activity change below about -50%; inconclusive = mostly about -30% to -49%
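THP-1 cells pretreated 1 hr with compounds (up to 57.5 uM final), then stimulated with LPS (250 ng/mL final) plus ATP (1.25 mM final); secreted IL-1B measured by AlphaLISA after 16 hr, decreased signal indicating inhibition.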
HT1080 IDH1KD tx – toxicity to HT-1080 IDH1 knockdown cells (counter line) | HT-1080 IDH1 knockdown viability, ATP luminescence, 48 h | Potency, µM (top dose mostly 46.1 µM), for inactives: top-dose activity, negative = toxicity, hits mostly cytotoxic | 2% of 360,000 active | AID 686971;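 also: potency is read from the fitted curve at half-maximal effect; 0% = DMSO wells and -100% = cell-free medium wells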
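Knockdown cells (IDH1KD HT-1080) received compounds 2 h after plating at 750 cells/well and were kept 48 h at 37 °C in 5% FBS RPMI. A CellTiter-Glo luminescence read gave % activity for curve fitting.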
ELG1 repair inh – blocks ELG1-dependent DNA repair in HEK293T cells; HEK293T ELG1-luciferase reporter, luminescence, 16 h; DNA damage induced by 5-fluorouridine; Potency, µM (series often up to 46.1 µM), for inactives: at the top dose activity change, negative = inhibition, most hits filed as inhibitors; 2.3% of 330,000 active; also: potency is read from the fitted curve at half-maximal effect; nearly all actives have a fitted effect of over 55% in size
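HEK293T cells expressing luciferase-tagged ELG1 (2,000/well) received 5-Fluorouridine plus compound or DMSO for 16 hr at 37 °C. Luciferase was read by ONE-Glo luminescence after 30 min at room temperature.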
TDP1 cell noCPT – qHTS for Inhibitors of human tyrosyl-DNA phosphodiesterase 1 (TDP1): qHTS in cells in absence of CPT; DT40 Tdp1-/- hTDP1 cells, no CPT, ATP luminescence, 48 h; Potency, µM (series often up to 46.2 µM), for inactives: at the highest dose activity change, negative = growth inhibition, usual class: inhibitors; 15% of 420,000 active; AID 686978, 2013; also: potency is read from the fitted curve at half-maximal effect; nearly all actives have a fitted effect of over 55% in size
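Cells were dispensed at 400 per well, compounds added by pin tool, plates incubated ≥48 hr at 37 °C, then CellTiter-Glo added for 30 min at room temperature before luminescence reading. Line: DT40 Tdp1-/- complemented with hTDP1; camptothecin omitted.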
* hit, by the source's call; u = inconclusive; x = no result shown; [ ] = another dose, or the depositor's remark. This is a sample that favours compounds with a hit; in the whole collection about 19% have one here. Unless noted, calls follow the shape of the dose curve; as a rule, active = well fitted curve in the direction sought with a large enough effect; inconclusive = small, poorly fitted or top-dose-only effect, or another doubt; inactive = no such curve, though single readings can be large; an effect the other way counts as inactive or inconclusive. Unless noted, % is scaled to controls: 0 for no effect and ±100 for the full control effect.

SMILES	TDP1 cell CPT	HT1080NT lethal	IL-1B inflam inh	HT1080 IDH1KD tx	ELG1 repair inh	TDP1 cell noCPT
CCOC(=O)c1c(C)[nH]c(CCC(=O)Nc2ccccc2C(=O)OC)c1C	u	x	x	x	x	23µM*
CCOc1ccc(CN(C)CC(=O)c2c(N)n(Cc3ccccc3)c(=O)n(CC)c2=O)cc1OC	u	-11%	-23	-10%	x	-40%
CCOC1=C2[C@@H](CN(S(=O)(=O)c3ccc(C)cc3)[C@H]2c2cccc3ccccc23)[C@H]2C(=O)N(C3CCCCC3)C(=O)[C@H]2C1	13µM*	8%	19	20%	x	10µM*
Cc1ccc(C(O)c2ccc(-n3ccnc3)cc2)cc1 (stereo not drawn)	u	-2%	-8	-7%	u	15µM*
CCSS(=O)(=O)c1cccc2cccnc12	15µM*	33µM*	x	u	14%	u
COc1cc(OC)cc(-c2oc3cccnc3c2C#CCCO)c1	u	-2%	-64*	-2%	u	u
Cn1cccc1/C=C(/C#N)c1ccc(F)cc1	-21%	-1%	-11	0%	5%	-16%
O=C(CSc1ccccc1F)Nc1ccc2c(c1)OCO2	3%	9%	-20	17%	u	-21%
Cc1ccc(/C=C2/Sc3ccc(C(=O)N4CCN(C)CC4)cc3NC2=O)cc1	23µM*	-14%	-5	-20%	19%	u
CCC(C)C1Nc2ccc(C(=O)NCCc3ccc(OC)c(OC)c3)cc2NC1=O (stereo not drawn)	16µM*	u	11	u	u	u
CCOc1ccc(C2NC(=O)CCC2[N+](=O)[O-])cc1 (stereo not drawn)	-1%	12%	17	12%	1%	-5%
CCOc1ccc(-n2c(SCC(N)=O)nc3sc4c(c3c2=O)CCN(C)C4)cc1	-3%	12%	10	9%	u	-8%
COc1ccc2oc(=O)cc(CN3CCN(Cc4ccccc4)CC3)c2c1	u	-3%	36	-4%	x	u
CC(=O)Nc1cc(-c2ccc(C(=O)N3CCOCC3)cc2)cn2c(-c3ccc(F)c(Cl)c3)cnc12	23µM*	u	u	u	x	16µM*
CNC(=O)c1cc(Nc2nnc(-c3ccc(C)c(S(N)(=O)=O)c3)c3ccccc23)ccc1OC	11%	-6%	-74*	-30%	11%	-6%
COC(=O)c1sc(NC(=S)NNC(=O)c2c(Br)c(C)nn2C)c(C(=O)OC)c1C	-7%	-4%	19	0%	-23%	-11%
CCNc1ncc2nc(C)c(=O)n(CCOC)c2n1	-6%	x	x	x	x	-6%
C=CCN(c1ccccc1)S(=O)(=O)c1cccc(C(=O)N(CC)CC(=O)Nc2c(F)cccc2F)c1	23µM*	-3%	0	13%	u	15µM*
CC(C)OC(=O)c1ccc(NC(=O)CSc2nc3ncccc3[nH]2)cc1	8.2µM*	-23%	u	-19%	-21%	13µM*
CC(C)(C)C(=O)Nc1cc(S(=O)(=O)N2CCCCC2)ccc1N1CCCCC1	16µM*	u	0	u	3%	23µM*
Cn1nc(C(=O)N2CCC(C(N)=O)CC2)c2c1-c1ccccc1SC2	u	6%	7	0%	21%	u
c1ccc(C(c2ccccc2)N2CC3(CCNCC3)C2)cc1	21µM*	x	x	x	x	15µM*
Cc1cc(NC(=O)COC(=O)COc2cccc3c2OC(C)(C)C3)no1	-3%	12%	17	6%	-3%	2%
Cc1ccc(C)c(NC(=O)CN(C)C(=O)c2ccccc2Cc2ccccc2)c1	u	0%	-14	-20%	u	u
CC(C)C(=O)N1CCN(c2ccccc2NC(=O)c2ccc([N+](=O)[O-])o2)CC1	16µM*	-24%	-28	u	u	u
SMILES	TDP1 cell CPT	HT1080NT lethal	IL-1B inflam inh	HT1080 IDH1KD tx	ELG1 repair inh	TDP1 cell noCPT
CC(C)Oc1ccc(F)cc1-c1cc(C(=O)N2CCc3ccccc3C2)[nH]n1	u	-19%	-21	-22%	x	u
CC(C)c1ccc(NC2CCCN(C(=O)c3cccs3)C2)cc1 (stereo not drawn)	21µM*	1%	-20	-5%	0%	u
Cc1cc(C)cc(NC(=O)C(=O)NCC(c2cccnc2)N2CCN(c3ccccc3)CC2)c1 (stereo not drawn)	21µM*	x	x	x	x	16µM*
COc1ccc(C(=O)N/N=C/C2CC=CCC2)cc1OC (stereo not drawn)	-4%	-2%	24	9%	14%	1%
CCc1ccc(Nc2nc(-c3cc4cccc(OC)c4oc3=O)c(CC)s2)cc1	u	x	x	x	x	23µM*
Cc1oc(-c2nc3ccccc3n2C)cc1C(=O)c1ccccc1	16µM*	u	2	u	u	21µM*
O=C(C[C@H]1C/C=C\C[C@H](NC(=O)OCC2c3ccccc3-c3ccccc32)C(=O)OC[C@H]2CCCN2C1=O)NCCO	12µM*	1%	31	-3%	20%	16µM*
Cc1cc(C)c(Cn2c3ccccc3c3cnn(CC(=O)NC4CCC(C)CC4)c(=O)c32)c(C)c1 (stereo not drawn)	13µM*	x	x	x	x	u
CS(=O)(=O)n1nc(OC(=O)c2cccs2)cc1N	u	19%	10	22%	21%	-10%
CCOC(=O)c1ccc(N/C(=N\S(=O)(=O)c2ccc(F)cc2F)c2ccccc2)cc1	u	1%	-5	-1%	-3%	u
Cc1ccc(NC(=O)CSc2ccc(C(N)=O)cc2[N+](=O)[O-])cc1C	10µM*	-5%	24	-13%	14%	16µM*
C=C1[C@@H](O)[C@@H]2O[C@]3(CC[C@H](/C=C/[C@@H](C)[C@@H]4CC(C)=CC5(O[C@H](C[C@@](C)(O)C(=O)OC)CC[C@H]5O)O4)O3)CC[C@H]2O[C@@H]1[C@@H](O)C[C@H](C)[C@H]1OC2(CCCCO2)CC[C@H]1C (stereo partly drawn)	0.58µM*	0.65µM*	-2	1.2µM*	u	0.92µM*

High-throughput results: PubChem BioAssay, National Center for Advancing Translational Sciences (NCATS)
